A number with no mark means an inactive call. Records with an inconclusive call do not appear. The source made the active and inactive calls. Unless noted, calls follow the shape of the dose curve; as a rule, active = well fitted curve in either direction with a large enough effect (not every such curve was filed as active); inconclusive = small, poorly fitted or top-dose-only effect, or another doubt; inactive = flat fitted curve, though single readings scatter.

Here are results for 17 compounds from PubChem BioAssay (NCATS).

In assay [1] the target is Lysosomal acid glucosylceramidase (Homo sapiens) (UniProt P04062). The assay can be described thus: Glucocerebrosidase-p2 (AID 348; in the data active = potency below about 10 µM; also: potency is read from the fitted curve at half-maximal effect). The following applies: purified GBA, blue fluorogenic substrate, 40 min. The essentials: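 Compounds titrated from 0.6 nM upwards against 0.2 nM enzyme in pH 5.9 citric acid/KH2PO4, taurocholate, tween-20; blue fluorogenic substrate 80 uM, 40 min room temperature, stopped and read Ex 365/Em 440 for AC50.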

Assay [2] can be described thus: AP1 Signaling Pathway (AID 357).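 Also: ME-180 reporter cells stimulated with EGF at its EC50 level; % is scaled to controls: 0 for no effect and ±100 for the full control effect.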 The following applies: ME-180 AP-1-bla reporter, EGF-induced, beta-lactamase ratio, 5 h; at 7.69 µM (top of the series) unless noted. Put shortly:
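Read-out was the 460nm/530nm emission ratio (excitation 405nm) after CCF4 loading for 2.5 hours at room temperature. Cells carried an AP-1-driven beta-lactamase reporter, were stimulated with EC50 EGF plus compound for 5 hours, and AC50 values came from titrations.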

Assay [3] concerns the target Cytochrome P450 1A2 (Homo sapiens) (UniProt P05177). Kind of assay: p450-cyp1a2 (AID 410; calls by dose curve; also: potency is read from the fitted curve at half-maximal effect;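 as to activity change, negative = inhibition: -100% = full effect of reference inhibitor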). The following applies: recombinant CYP1A2, luciferin-ME demethylation, luminescence; series mostly up to 11.4 µM. Put shortly: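 Luminescent readout of luciferin formed from Luciferin-ME by human CYP1A2; data normalized against complete inhibition by 57 uM furafylline. Enzyme 20nM, substrate 100uM at Km, 100mM KPO4 buffer, 60 min reaction at room temperature.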

Assay [4] can be described thus: Stat Signaling Pathway (AID 446).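 Also: ME-180 cervical cancer cells given 40 pM IL-6 alongside compound; SIE-controlled beta-lactamase reporter measured as 460/530 nm FRET emission ratio; % is scaled to controls: 0 for no effect and ±100 for the full control effect.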 The following applies: ME-180 (cervical carcinoma) SIE beta-lactamase reporter, IL-6 stimulated, 5 h; at 7.69 µM (top of the series) unless noted. The essentials:
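ME-180 cells carrying a SIE-driven beta-lactamase reporter are stimulated with 40 pM IL-6 for 5 h at 37C in the presence of compound. The 460/530 nm FRET substrate ratio is read after 2.5 h at RT. Data are normalised to 300 pM IL-6 and to 125 nM JAK inhibitor controls.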

For assay [5], the target named is Glucocorticoid receptor (Homo sapiens) (UniProt P04150). The assay can be described thus: GR-GFP Redistribution (AID 450;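 active = compounds whose dose series gives a full or clear partial fitted curve of increased nuclear translocation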; also: potency is read from the fitted curve at half-maximal effect). As to conditions: U2OS GR-GFP nuclear translocation, laser cytometry, 2 h.
The target is the same in assay [6]. The assay can be described thus: GR-EFC Redistribution (AID 451; calls by dose curve; also: potency is read from the fitted curve at half-maximal effect). The following applies: CHO-K1 GR-EFC translocation, beta-gal luminescence, 2 h. The essentials: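 CHO-K1 cells expressing nuclear EA and GR-ED fragments of b-gal; compounds titrated up to 46 uM final, 2 h at 37 C. GR nuclear translocation read as complemented b-gal luminescence after 1 h RT detection.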

For assay [7], the target named is Mitogen-activated protein kinase 10 (Mus musculus) (UniProt Q61831). The assay can be described thus: JNK3 AlphaScreen Assay (AID 530).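 Also: kinase came from lysate of stimulated human HepG2 cells; signal reports phosphorylation of biotinylated GST-cJun 1-79 at Ser73 with 10 µM ATP; % is scaled to controls: 0 for no effect and ±100 for the full control effect.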 As to conditions: JNK3 lysate, c-Jun phosphorylation; series mostly up to 11.4 µM. Put shortly: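 Pre-activated (IL-1β/TNFα) JNK3 in HepG2 lysates phosphorylates biotin-GST-cJun(1-79), 10 uM ATP; anti-phospho-cJun(Ser73) AlphaScreen read at room temperature, pH 7.6 Tris buffer. Compounds pre-incubated 15 min as titrations.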
(In general: In Alpha technology, singlet oxygen from a donor bead excites a nearby acceptor bead.)

Assay [8] concerns the target 3',5'-cyclic-AMP phosphodiesterase 4B (Homo sapiens) (UniProt Q07343). Kind of assay: qHTS Assay for Inhibitors of PDE-IV (AID 607; active = well fitted activation curve with a large enough effect in the main read-out, with a control signal flat, not every such curve was filed as active; also: % of control where 0% means no effect). The following applies: HEK293 ACTOne CNG channel cells, membrane potential fluorescence; series mostly up to 22.9 µM. The essentials:
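HEK293 ACTOne cells with CNG channel (1000/well), endogenous PDE4; membrane potential dye, compounds up to 22.9 uM final. Fluorescence Ex 535/Em 590; RO 20-1724 (100 uM final) as reference.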
A general note: In qHTS, concentration-response curves come from the screen itself.

In assay [9] the target is Cytochrome P450 3A4 (Homo sapiens) (UniProt P08684). Kind of assay: qHTS Assay for Activators of Cytochrome P450 3A4 (AID 885; active = well fitted curve in the direction sought with a large enough effect; an effect the other way counts as inactive or inconclusive; also: nearly all actives have a fitted effect of over 65% in size). As to conditions: recombinant CYP3A4, Luciferin-PPXE luminescence, 60 min; series mostly up to 11.4 µM. Put shortly: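 Human CYP3A4 (20 nM) with Luciferin-PPXE at 25 uM (its KM) in 200 mM KPO4; 10 min compound preincubation, then NADPH regeneration and 60 min reaction at RT. Luciferin read by luminescence; normalized to 57 uM ketoconazole full inhibition.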

Assay [10] deals with Cytochrome P450 2C9 (Homo sapiens) (UniProt P11712). The assay can be described thus: qHTS Assay for Inhibitors and Substrates of Cytochrome P450 2C9 (AID 883; active = well fitted curve in the direction sought with a large enough effect; an effect the other way counts as inactive or inconclusive; also: potency is read from the fitted curve at half-maximal effect; nearly all actives have a fitted effect of over 60% in size). As to conditions: recombinant CYP2C9, luciferin-H luminescence, 60 min; series mostly up to 11.4 µM. The essentials:
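Signal: luciferase luminescence reporting luciferin produced by CYP2C9. Conditions: 10nM enzyme, Luciferin-H 100uM at KM, 25mM KPO4, 37C, 60 min NADPH-driven reaction. Reference: 57uM sulphaphenazole as 100% inhibition.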

Sequence of 3',5'-cyclic-AMP phosphodiesterase 4B (Homo sapiens) (Q07343 whole entry, looked up): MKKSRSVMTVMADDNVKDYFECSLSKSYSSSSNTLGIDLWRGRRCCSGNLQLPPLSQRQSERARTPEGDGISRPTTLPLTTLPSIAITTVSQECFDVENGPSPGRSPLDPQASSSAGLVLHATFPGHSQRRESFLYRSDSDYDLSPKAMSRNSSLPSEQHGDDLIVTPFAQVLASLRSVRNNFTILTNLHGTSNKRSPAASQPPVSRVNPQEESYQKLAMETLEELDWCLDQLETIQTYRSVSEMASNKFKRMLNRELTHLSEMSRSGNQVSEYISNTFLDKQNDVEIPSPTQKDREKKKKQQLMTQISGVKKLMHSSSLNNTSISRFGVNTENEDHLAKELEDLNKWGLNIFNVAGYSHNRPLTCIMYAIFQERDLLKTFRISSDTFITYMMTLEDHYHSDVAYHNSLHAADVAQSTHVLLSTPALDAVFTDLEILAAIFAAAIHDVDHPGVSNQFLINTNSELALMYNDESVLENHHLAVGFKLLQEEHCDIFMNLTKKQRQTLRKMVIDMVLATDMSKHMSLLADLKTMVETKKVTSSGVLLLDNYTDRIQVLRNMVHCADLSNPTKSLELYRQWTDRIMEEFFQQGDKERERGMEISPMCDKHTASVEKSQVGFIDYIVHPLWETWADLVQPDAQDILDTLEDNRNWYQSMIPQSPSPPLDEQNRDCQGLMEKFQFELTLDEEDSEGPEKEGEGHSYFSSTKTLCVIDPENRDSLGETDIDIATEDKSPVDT
Sequence of Lysosomal acid glucosylceramidase (Homo sapiens) (P04062 whole entry, looked up): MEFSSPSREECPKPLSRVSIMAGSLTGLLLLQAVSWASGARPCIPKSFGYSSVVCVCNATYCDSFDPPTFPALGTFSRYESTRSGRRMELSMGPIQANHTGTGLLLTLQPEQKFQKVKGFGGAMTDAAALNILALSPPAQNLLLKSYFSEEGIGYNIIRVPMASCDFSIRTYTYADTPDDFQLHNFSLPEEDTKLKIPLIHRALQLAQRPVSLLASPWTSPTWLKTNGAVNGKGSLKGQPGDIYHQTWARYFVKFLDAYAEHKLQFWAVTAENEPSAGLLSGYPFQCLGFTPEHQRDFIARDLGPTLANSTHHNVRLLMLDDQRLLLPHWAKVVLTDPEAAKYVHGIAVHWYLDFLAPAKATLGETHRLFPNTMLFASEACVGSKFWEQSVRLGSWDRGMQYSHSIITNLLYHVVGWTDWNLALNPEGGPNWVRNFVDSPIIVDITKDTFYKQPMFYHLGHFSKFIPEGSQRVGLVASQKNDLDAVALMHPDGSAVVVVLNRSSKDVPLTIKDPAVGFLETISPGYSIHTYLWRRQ
Sequence of Glucocorticoid receptor (Homo sapiens) (P04150 whole entry, looked up, the tested form may be a part): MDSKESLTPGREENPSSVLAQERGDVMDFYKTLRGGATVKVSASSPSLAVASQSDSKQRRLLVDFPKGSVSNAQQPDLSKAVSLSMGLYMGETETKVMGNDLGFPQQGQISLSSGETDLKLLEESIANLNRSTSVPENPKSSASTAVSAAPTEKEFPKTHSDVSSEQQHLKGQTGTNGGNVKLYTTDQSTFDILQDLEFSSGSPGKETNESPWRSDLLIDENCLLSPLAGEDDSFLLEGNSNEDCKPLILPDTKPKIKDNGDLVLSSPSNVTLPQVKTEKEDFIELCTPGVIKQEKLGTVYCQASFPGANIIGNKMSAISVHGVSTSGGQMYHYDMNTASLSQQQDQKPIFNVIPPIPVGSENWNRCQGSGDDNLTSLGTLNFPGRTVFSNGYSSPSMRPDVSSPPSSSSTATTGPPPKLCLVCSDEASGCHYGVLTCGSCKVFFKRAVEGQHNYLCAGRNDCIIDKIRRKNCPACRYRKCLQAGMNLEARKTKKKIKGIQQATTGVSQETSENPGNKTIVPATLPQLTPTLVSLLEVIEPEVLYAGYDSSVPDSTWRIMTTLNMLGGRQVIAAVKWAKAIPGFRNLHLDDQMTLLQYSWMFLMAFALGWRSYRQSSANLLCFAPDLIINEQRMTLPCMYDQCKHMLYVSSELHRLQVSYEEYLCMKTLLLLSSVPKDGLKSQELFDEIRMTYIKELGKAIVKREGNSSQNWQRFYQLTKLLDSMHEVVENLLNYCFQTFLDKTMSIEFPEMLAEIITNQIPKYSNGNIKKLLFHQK
Sequence of Cytochrome P450 1A2 (Homo sapiens) (P05177 whole entry, looked up): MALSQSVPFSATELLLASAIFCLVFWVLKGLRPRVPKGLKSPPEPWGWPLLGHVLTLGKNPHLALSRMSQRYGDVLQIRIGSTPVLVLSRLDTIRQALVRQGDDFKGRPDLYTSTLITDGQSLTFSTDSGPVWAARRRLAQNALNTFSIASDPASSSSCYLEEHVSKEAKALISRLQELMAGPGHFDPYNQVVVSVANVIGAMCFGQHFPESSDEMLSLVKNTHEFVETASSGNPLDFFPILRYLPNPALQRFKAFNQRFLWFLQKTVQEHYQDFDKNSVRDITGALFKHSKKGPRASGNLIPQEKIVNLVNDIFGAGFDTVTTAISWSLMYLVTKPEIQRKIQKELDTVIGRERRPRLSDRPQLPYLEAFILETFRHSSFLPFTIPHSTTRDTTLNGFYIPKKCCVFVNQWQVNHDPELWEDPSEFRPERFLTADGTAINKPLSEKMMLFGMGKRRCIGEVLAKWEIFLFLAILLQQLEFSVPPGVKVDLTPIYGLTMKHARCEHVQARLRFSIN
Sequence of Cytochrome P450 3A4 (Homo sapiens) (P08684 whole entry, looked up): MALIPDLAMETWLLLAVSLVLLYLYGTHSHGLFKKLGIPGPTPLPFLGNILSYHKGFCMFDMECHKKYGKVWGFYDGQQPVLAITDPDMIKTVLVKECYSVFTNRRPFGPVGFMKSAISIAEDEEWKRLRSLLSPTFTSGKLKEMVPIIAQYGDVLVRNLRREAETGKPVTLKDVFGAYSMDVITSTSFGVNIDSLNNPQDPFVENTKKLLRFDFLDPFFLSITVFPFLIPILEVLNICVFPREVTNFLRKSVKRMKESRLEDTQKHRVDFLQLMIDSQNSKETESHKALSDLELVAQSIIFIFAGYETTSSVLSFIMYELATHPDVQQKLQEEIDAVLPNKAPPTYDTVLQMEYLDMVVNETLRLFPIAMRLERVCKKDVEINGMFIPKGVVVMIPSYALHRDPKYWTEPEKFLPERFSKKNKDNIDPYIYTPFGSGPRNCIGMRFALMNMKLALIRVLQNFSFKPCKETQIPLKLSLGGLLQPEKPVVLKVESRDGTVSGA
Sequence of Cytochrome P450 2C9 (Homo sapiens) (P11712 whole entry, looked up): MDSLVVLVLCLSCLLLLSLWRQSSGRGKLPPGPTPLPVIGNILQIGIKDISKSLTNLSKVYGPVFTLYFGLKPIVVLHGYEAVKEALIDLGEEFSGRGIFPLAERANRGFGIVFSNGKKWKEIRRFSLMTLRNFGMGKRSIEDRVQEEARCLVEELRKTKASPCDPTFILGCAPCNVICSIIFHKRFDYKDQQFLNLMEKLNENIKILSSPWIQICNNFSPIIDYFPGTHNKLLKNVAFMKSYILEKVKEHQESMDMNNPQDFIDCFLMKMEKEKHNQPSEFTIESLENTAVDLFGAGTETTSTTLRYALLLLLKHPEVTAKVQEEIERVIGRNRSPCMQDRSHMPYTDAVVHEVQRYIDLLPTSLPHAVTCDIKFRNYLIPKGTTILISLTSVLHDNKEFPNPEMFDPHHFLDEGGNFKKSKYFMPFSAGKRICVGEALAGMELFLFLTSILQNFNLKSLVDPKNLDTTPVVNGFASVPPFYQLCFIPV

On to `N[C@@H](Cc1cccnn1)C(=O)O`, for which the Potency in assay [1] is more than 11.4 µM; in [3], 3.16 µM (active); in [5], more than 46 µM; in [6] it was more than 9.22 µM. Besides, in assay [2], the activity change, negative = inhibition is 2.23%. Besides, the activity, negative = inhibition in [4] was 2.86%. Further, the Potency entry in [7] and in [8] was “inactive” each time.
Consider `CN(C)CCCN1CCC2(CCC(C(C)(C)C)CC2)CC1`, for which the Potency in [1] is more than 11.4 µM; in assay [5], more than 46 µM; in [6] it was more than 9.22 µM. The activity change, negative = inhibition in [2] was -6.54%. For the same compound, the Potency entry in assay [3] and in assay [7] was “inactive” throughout. In addition, the activity, negative = inhibition in assay [4] is 8.08%.
Consider `N[C@@H](Cc1[nH]nc2ccccc12)C(=O)O`, for which the Potency in assay [1] is more than 11.4 µM; in assay [5], more than 46 µM; in assay [6], more than 9.22 µM. Besides, the activity change, negative = inhibition in [2] is 5.54%. For the same compound, the Potency result in [3], in assay [7] and in assay [8] was “inactive” throughout. For the same compound, in assay [4], the activity, negative = inhibition is -0.642%.
For `[O-][N+](CCO)(CCO)c1ncnc2nc[nH]c12`, the Potency in assay [1] was more than 11.4 µM; in [5] it was more than 46 µM; in assay [6], more than 9.22 µM. Moreover, the activity change, negative = inhibition in assay [2] was 1.99%. Moreover, the Potency entry in [3], in assay [7] and in assay [8] was “inactive” in each case. Further, the activity, negative = inhibition in assay [4] was -1.19%.
On to `Cc1ccc(C2=C(Cl)C(=O)C(c3ccc(C)cc3)=C(Cl)C2=O)cc1`, for which the Potency in assay [1] is more than 11.4 µM; in [5] it was more than 46 µM; in assay [6], more than 9.22 µM. Further, the activity change, negative = inhibition was 4.65% in [2] and -16.9% [at 2.29 µM] in assay [3]. The activity, negative = inhibition in assay [4] is -13.6%. Also, the Potency result in assay [7] and in assay [8] was “inactive” in each case.
For the compound `CCN(CC)CC[n+]1ccc2c(C)c3[nH]c4ccc(O)cc4c3c(C)c2c1`, the Potency in [1] was more than 11.4 µM; in assay [3] it was 3.16 µM (active); in assay [5] it was more than 46 µM; in [6], more than 9.22 µM. Further, the activity change, negative = inhibition in assay [2] was 0.748%. For the same compound, the activity, negative = inhibition in [4] is 26.1%. The Potency result in assay [7] and in assay [8] was “inactive” each time.
For `Fc1cccc(CSc2ncnc3c2ncn3[C@H]2CCCS2)c1`, the Potency was more than 11.4 µM in assay [1], 0.501 µM (active) in [3], more than 46 µM in assay [5] and more than 9.22 µM in assay [6]. Moreover, in assay [2], the activity change, negative = inhibition was -5.08%. In [4], the activity, negative = inhibition is 3.04%. In addition, the Potency entry in assay [7] and in [8] was “inactive” each time.
`c1cc2c(cc1C(N1CCNCC1)N1CCNCC1)OCO2`: the Potency is more than 11.4 µM in assay [1], more than 46 µM in assay [5] and more than 9.22 µM in assay [6]. Moreover, the figures for the activity change, negative = inhibition in [2] and in assay [3] were 1.84% and -3% [at 2.29 µM], respectively. Further, the activity, negative = inhibition in [4] is -2.48%. Besides, the Potency result in assay [7] and in assay [8] was “inactive” each time.
With `Cc1c2cc[n+](CCN3CCCCC3)cc2c(C)c2c1[nH]c1ccc(O)cc12`, the Potency in assay [1] was more than 11.4 µM; in assay [3], 2.51 µM (active); in [5], more than 46 µM; in [6], more than 9.22 µM. For the same compound, in [2], the activity change, negative = inhibition was 9.2%. For the same compound, the activity, negative = inhibition in assay [4] is 17.1%. In addition, the Potency entry in [7] and in assay [8] was “inactive” each time.
In the case of `CC(C)=C[C@H]1[C@@H](COC(=O)c2ccccc2Cl)C1(C)C`, the Potency in assay [1] is more than 11.4 µM; in [3], 3.98 µM (active); in [5], more than 46 µM; in assay [6] it was more than 9.22 µM. Also, the activity change, negative = inhibition in [2] was 8.2%. For the same compound, the activity, negative = inhibition in assay [4] was -1.06%. Also, the Potency result in assay [7] and in assay [8] was “inactive” in each case.
Turning to `COc1ncc2nc(CCc3ccccc3)c(=O)n(C)c2n1`, the Potency in assay [1] is more than 11.4 µM; in assay [3] it was 5.01 µM (active); in [5], more than 9.22 µM; in [6], more than 46 µM. For the same compound, the activity change, negative = inhibition in assay [2] was -29.7%. For the same compound, the activity, negative = inhibition in assay [4] is -1.2%. The Potency result in assay [7] and in assay [8] was “inactive” throughout.
As to `Cc1cc(C)nc(SCCc2cccc[n+]2C)n1`, the Potency in assay [1] is more than 11.4 µM; in assay [5], more than 46 µM; in assay [6] it was more than 9.22 µM. Moreover, the figures for the activity change, negative = inhibition in assay [2] and in [3] were -4.14% and -18.6% [at 2.29 µM], respectively. Moreover, the activity, negative = inhibition in [4] is 6.72%. The Potency result in assay [7] and in [8] was “inactive” each time.
As to `O=C(O)c1cc2c(cc1S(=O)(=O)O)[C@H]1[C@@H]([C@H]3[C@H]2[C@@]2(Cl)C(Cl)=C(Cl)[C@]3(Cl)C2(Cl)Cl)[C@]2(Cl)C(Cl)=C(Cl)[C@@]1(Cl)C2(Cl)Cl`, the Potency was more than 11.4 µM in assay [1], more than 46 µM in assay [5] and more than 9.22 µM in [6]. Also, in assay [2], the activity change, negative = inhibition was 5.22%. Also, the Potency entry in [3], in assay [7] and in assay [8] was “inactive” in each case. In addition, the activity, negative = inhibition in assay [4] is -4.58%.
On to `Cn1ncc2c(Nc3cccc(Cl)c3)nc(Nc3cccc(Cl)c3)nc21`, for which the Potency in assay [1] was 7.36 µM (active); in assay [3], 3.98 µM (active); in assay [5], more than 46 µM; in assay [6] it was more than 9.22 µM. Moreover, the activity change, negative = inhibition in assay [2] was -0.941%. In assay [4], the activity, negative = inhibition was 4.09%. Besides, the Potency entry in assay [7], in [8] and in assay [9] was “inactive” in each case.
With `O=C(O)C[C@H](S)C(=O)O`, the Potency is more than 11.4 µM in assay [1], more than 46 µM in assay [5] and more than 9.22 µM in [6]. Also, the activity change, negative = inhibition in [2] is -3.09%. The Potency entry in [3], in assay [7] and in assay [8] was “inactive” each time. Further, the activity, negative = inhibition in [4] was -8.04%.
For `N=C1CCC[C@@H]1C(=S)SCCC(N)=O`, the Potency is more than 11.4 µM in [1], 3.16 µM (active) in [3], more than 46 µM in assay [5] and more than 9.22 µM in assay [6]. Moreover, the activity change, negative = inhibition in [2] is -7.71%. Besides, the activity, negative = inhibition in assay [4] is -12.4%. For the same compound, the Potency result in [7] and in assay [8] was “inactive” in each case.
Turning to `N=C(N)SCc1nc(-c2ccc(Cl)cc2)no1`, the Potency in assay [1] was more than 11.4 µM; in assay [3], 1.26 µM (active); in assay [5], more than 46 µM; in assay [6] it was more than 9.22 µM; in assay [10] it was 3.98 µM (active). Besides, in assay [2], the activity change, negative = inhibition was 26%. Besides, the activity, negative = inhibition in assay [4] was 17.8%. The Potency result in assay [7], in assay [8] and in [9] was “inactive” in each case.
